Compounds with a hit are over-represented: about 2.2% of the library has one in this group of screens.
PGC1a acetyl inh – inhibitors of PGC1a acetylation signal, primary screen, cell-based, U2OS, AlphaScreen, inhibitor mode | inhibition, % at 15.6 µM | AID 651687, 2012 | 0.17% of 350,000 active | AlphaScreen anti-acetyl-lysine; with virally co-expressed GCN5 acetyltransferase;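 active means every replicate shows inhibition of at least 40%; inconclusive means mean inhibition at least 40% but some replicate below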
DENV2 CPE – inhibitors of DENV2 cytopathic effect, primary screen, cell-based, plate reader, single concentration. AID 651640, 2012. DENV2-infected cells, cytopathic effect rescue. 1.7% of 350,000 active. CPE inhibition, % at 9.99 µM; in the data active means CPE inhibition above about 20%, passing the limit was not always enough; inconclusive means no clear call, values can overlap the other calls; tested in BHK-21 cells
PvdQ acylase – P. aeruginosa PvdQ acylase inhibitors, primary screen, biochemical, fluorescence, plate reader and imaging, single point; 0.063% of 340,000 active; purified PvdQ acylase; PvdQ acylase [Pseudomonas aeruginosa LESB58]; inhibition, % at 10 µM; in the data active means inhibition above about 30%, passing the limit was not always enough; inconclusive means no clear call, values can overlap the other calls
C2C12 statin – suppressors of statin myotoxicity in C2C12 myotubes, primary screen, cell-based, single point, plate reader. C2C12 myotubes + simvastatin, ATP luminescence, 48 h; scaled: DMSO 0, geranylgeraniol control 100. rescue of ATP level, % at 7.49 µM. AID 602340, 2012. 0.78% of 330,000 active;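 active means mean ATP rescue above about 67%, or every replicate alone reaching that limit, limit read from the data, passing the limit was not always enough; inconclusive means no clear call, values can overlap the other calls; inactive means mean under the limit and some replicate under it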;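 further: myotubes were challenged with 10 µM simvastatin during compound exposure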
miR-122 sensor – miR-122 Renilla sensor signal increase in Huh7, primary screen, miR-122 inhibitor project, cell-based, single point, plate reader | Huh7 miR-122 Renilla luciferase sensor, 48 h; neutral wells = 0, positive control = 100 | activation (reporter increase), % at 12.5 µM | 0.3% of 340,000 active | AID 602342, 2012;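 active means mean replicate activation score at least 90 and every replicate individually at or above 90; inconclusive means only one of the two criteria met; inactive means neither criterion met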;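 further: higher luciferase means less miR-122 activity so hits act as miR-122 inhibitors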
Of the large screens only hits and unclear results are named; the others gave an inactive call.

O=C(O)[C@@H]1[C@@H](CO)[C@@H]2Cn3c(ccc(-c4cccnc4)c3=O)[C@H]1N2C(=O)Nc1cc(F)ccc1F	none (no result: PGC1a acetyl inh, PvdQ acylase, miR-122 sensor)
CC1(C)C2([N+](=O)[O-])CN3CC1([N+](=O)[O-])CN(C2)C3c1cccnc1 (stereo unspecified)	none
CCN1CCC(NCC2CCCCC2)CC1	DENV2 CPE 32
O=C1NC2C(=CC(O)C(O)C2O)c2cc3c(cc21)OCO3 (stereo unspecified)	PGC1a acetyl inh 85 (no result: C2C12 statin)
CCCNC(=O)N1[C@@H]2c3ccc(-c4cccc(C(=O)N(C)C)c4)c(=O)n3C[C@H]1[C@H](CO)[C@H]2C(=O)O	none (no result: PvdQ acylase, C2C12 statin, miR-122 sensor)
CC1OC(OC2C(O)CC(OC3C(O)CC(OC4CCC5(C)C(CCC6C5CCC5(C)C(C7=CC(=O)OC7)C(O)CC65O)C4)OC3C)OC2C)CC(O)C1O (stereo unspecified)	none (no result: PGC1a acetyl inh)
COC(=O)[C@@H]1[C@@H](CO)[C@@H]2Cn3c(ccc(-c4ccncc4)c3=O)[C@H]1N2CCc1ccccc1	DENV2 CPE 107 (no result: PGC1a acetyl inh, PvdQ acylase, miR-122 sensor)
COC(=O)[C@@H]1[C@@H](CO)[C@@H]2Cn3c(ccc(C4=CCCC4)c3=O)[C@H]1N2CC1CCCC1	none (no result: PGC1a acetyl inh, PvdQ acylase, C2C12 statin, miR-122 sensor)
CN(C(=O)Oc1cccc2ccccc12)C1C=CCC1 (stereo unspecified)	DENV2 CPE 65
O=c1[nH]c(=O)n(Cc2ccc(F)cc2)c(O)c1/C=N/Nc1ccccc1	DENV2 CPE 34 (no result: PGC1a acetyl inh, C2C12 statin, miR-122 sensor)
CN1C[C@H]2CON(C)[C@H]2C[C@H]1c1cccc(Br)c1	none
CC(C)(O)/C=C/C(=O)[C@](C)(O)C1[C@H](O)C[C@@]2(C)C3CC=C4C(C[C@H](O)[C@@H](O)C4(C)C)[C@]3(C)C(=O)C[C@]12C (stereo partly specified)	PGC1a acetyl inh 65 (no result: DENV2 CPE)
O=C1NC(=O)C(=Cc2ccc(OCC(=O)N3CCOCC3)cc2)C(=O)N1	DENV2 CPE 64 (no result: PGC1a acetyl inh, C2C12 statin, miR-122 sensor)
O=C1N(c2ccc(Cl)cc2)C(c2cccnc2)N2CCCN12 (stereo unspecified)	none (no result: PGC1a acetyl inh, C2C12 statin, miR-122 sensor)
Cc1ccccc1O	none
CN(CC1COc2ccccc2O1)c1nc(-c2cccnc2)nc2ccccc12 (stereo unspecified)	C2C12 statin 108 (no result: DENV2 CPE)
COC(=O)[C@H]1[C@H](CO)[C@H]2Cn3c(ccc(C4=CCCCC4)c3=O)[C@@H]1N2Cc1ccccc1OC	none (no result: PGC1a acetyl inh, PvdQ acylase, C2C12 statin, miR-122 sensor)
Cc1ccccc1-c1ccc([C@@H]2[C@@H](CO)N3CCCCN(C(=O)Cc4ccccn4)C[C@@H]23)cc1	none (no result: PvdQ acylase, C2C12 statin)
C[C@@H]1O[C@@H](O[C@H]2C[C@@H](O)[C@]3(CO)[C@H]4[C@H](O)C[C@]5(C)[C@@H](C6=CC(=O)OC6)CC[C@]5(O)[C@@H]4CC[C@]3(O)C2)[C@H](O)[C@H](O)[C@H]1O	PGC1a acetyl inh 83 (no result: DENV2 CPE)
CCN(CC)C(=O)c1ccc2c(c1)C1C=CCC1C(C(=O)O)N2 (stereo unspecified)	C2C12 statin 125
COC(=O)C[C@]1(C(=O)OC)CN(C#N)N(c2ccc(Cl)cc2)C12c1ccccc1-c1ccccc12	none (no result: DENV2 CPE, C2C12 statin)
COc1cc(/C=N/NP(=S)(c2ccccc2)c2ccccc2)ccc1O	none (no result: PGC1a acetyl inh, DENV2 CPE)
CC(=O)OC1CC2(O)C3CCC4CC(O)CCC4(C)C3CCC2(C)C1C1=CC(=O)OC1 (stereo unspecified)	PGC1a acetyl inh 65 (no result: C2C12 statin)
O=C(Cc1cccnc1)N1CCCCN2[C@H](CO)[C@H](c3ccc(C#CC4CC4)cc3)[C@H]2C1	none (no result: PvdQ acylase, C2C12 statin)
O=C(O)C(Br)Br	DENV2 CPE 70 (no result: PGC1a acetyl inh, PvdQ acylase, C2C12 statin, miR-122 sensor)
CCCNC(=O)N1[C@@H]2Cn3c(ccc(-c4cccc(C(=O)N(C)C)c4)c3=O)[C@H]1[C@@H](C(=O)O)[C@@H]2CO	none (no result: PvdQ acylase, C2C12 statin, miR-122 sensor)
CC12CCC3C(CCC4(O)CC(O)CCC34C=NO)C1(O)CCC2C1=COC(=O)C1 (stereo unspecified)	none (no result: C2C12 statin)
COc1ccc(C(C)=O)cc1Cc1c(O)[nH]c(=S)[nH]c1=O	C2C12 statin 103
CC12CCC3C(CCC4(O)CC(O)CCC34C=O)C1(O)CCC2C1=CC(=O)OC1 (stereo unspecified)	DENV2 CPE inconclusive, miR-122 sensor 96 (no result: PGC1a acetyl inh)
Clc1cc(Cl)c(-c2cc(Cl)c(Cl)cc2Cl)cc1Cl	DENV2 CPE 23
CCCC(=O)c1c(O)[nH]c(=O)[nH]c1=O	C2C12 statin 97
O=C(C1CC1)N1C[C@@H]2N[C@H](C1)[C@@H]2c1ccc(-c2ccncc2)cc1	DENV2 CPE inconclusive (no result: PvdQ acylase, C2C12 statin, miR-122 sensor)
CCCNC(=O)[C@@H]1[C@@H](CO)[C@@H]2Cn3c(cccc3=O)[C@H]1N2CCC	none (no result: PGC1a acetyl inh, PvdQ acylase)
Cc1cc(C)c(NC2=NCCCS2)c(C)c1	C2C12 statin 82 (no result: DENV2 CPE)
CC1=NN(c2ccccc2)C(=O)/C1=C/c1c(O)[nH]c(=O)[nH]c1=O	PGC1a acetyl inh 49
COc1ccc2nc(-c3ccc(CN4CCC(n5c(=O)[nH]c6cc(Cl)ccc65)CC4)cc3)c(-c3ccccc3)nc2c1	none (no result: PGC1a acetyl inh, PvdQ acylase, C2C12 statin, miR-122 sensor)
O=C(O)[C@H]1[C@H](CO)[C@H]2Cn3c(ccc(-c4cccnc4)c3=O)[C@@H]1N2S(=O)(=O)c1ccccc1F	none (no result: PGC1a acetyl inh, PvdQ acylase)
O=c1[nH]c(=O)n(Cc2ccc(F)cc2)c(O)c1C=NCCCO	none (no result: DENV2 CPE)
CCOc1ccccc1N=C1SCCCN1C	PGC1a acetyl inh 97 (no result: DENV2 CPE, miR-122 sensor)
C[C@@H]1CN([C@@H](C)CO)C(=O)c2c(c3ccccc3n2C)-c2ccccc2CO[C@@H]1CN(C)C(=O)Oc1ccccc1	none (no result: PvdQ acylase, C2C12 statin, miR-122 sensor)
CCOC(=O)c1cc2cc(OC)ccc2n1C1CCN(Cc2ccccc2)CC1	DENV2 CPE 35 (no result: PGC1a acetyl inh, PvdQ acylase, C2C12 statin, miR-122 sensor)
COc1ccc(CC(C)Nc2cccc(F)c2)cc1 (stereo unspecified)	PvdQ acylase 36
CN1CCC(N(C)c2nc(-c3ccc([N+](=O)[O-])cc3)nc3ccccc23)CC1	none (no result: DENV2 CPE, C2C12 statin)
COC(=O)C1=C(c2c(C)noc2C)C[C@@H]2CC[C@H]1N2C(=O)NC1CCCCC1	DENV2 CPE 48
CCOC(=O)[C@]12Cc3ccccc3[C@H]1N(CCC(=O)OC)C(=O)c1cc(OC)ccc12	DENV2 CPE 30 (no result: PGC1a acetyl inh, PvdQ acylase, C2C12 statin, miR-122 sensor)
O=[N+]([O-])c1ccc(N2CCCCCC2)c2nonc12	none (no result: PGC1a acetyl inh, miR-122 sensor)
CN(C)C(=O)[C@@H]1[C@@H](CO)[C@@H]2Cn3c(cccc3=O)[C@H]1N2CC1CC1	none (no result: PGC1a acetyl inh, PvdQ acylase)
COc1ccc(-c2ccc([C@@H]3[C@@H](CO)N4CCCCN(C(=O)Cc5ccncc5)C[C@@H]34)cc2)cc1	none (no result: PvdQ acylase)
CCOc1ccc(C(C)=O)cc1Cc1c(O)[nH]c(=S)[nH]c1=O	none
C=CCn1c(O)c(C(C)=NCCCO)c(=O)[nH]c1=O	C2C12 statin 108 (no result: DENV2 CPE)
CC12CN3CC(C)(CN(C1)C3c1cccnc1)C2=O (stereo unspecified)	C2C12 statin 123 (no result: DENV2 CPE)
CCCNC(=O)[C@@H]1[C@@H](CO)[C@@H]2Cn3c(cccc3=O)[C@@H]2N1CC	none (no result: PvdQ acylase, C2C12 statin, miR-122 sensor)
CC12CC[C@H]3[C@@H](CCC4(O)C[C@H](O)CCC34/C=N/NC(=O)c3ccccc3Cl)C1(O)CCC2C1=CC(=O)OC1 (stereo partly specified)	none (no result: C2C12 statin, miR-122 sensor)
O=C1Nc2ccccc2/C1=C/c1cnc[nH]1	C2C12 statin 199
Cn1ncnc2c(=O)n(C)c(=O)nc1-2	PGC1a acetyl inh 100 (no result: DENV2 CPE)

Screens: PubChem BioAssay, Broad Institute
